Measurements: ChEMBL document CHEMBL3433997, “St. Jude Leishmania screening dataset” (2016)

Each compound was assayed against Solute carrier family 2, facilitated glucose transporter member 1 (Homo sapiens) (UniProt P11166) (assay: ST_JUDE_LEISH: Cytotoxicity at 2uM final concentration against transgenic Leishmania Mexicana promastigotes LmGLUT1 that are glucose transport deficient and complemented with the human glucose transporter GLUT1. Activity is measured by DNA content using SYBR green in vitro).
Assay type: functional

Chain of Solute carrier family 2, facilitated glucose transporter member 1 (Homo sapiens) (P11166 whole entry): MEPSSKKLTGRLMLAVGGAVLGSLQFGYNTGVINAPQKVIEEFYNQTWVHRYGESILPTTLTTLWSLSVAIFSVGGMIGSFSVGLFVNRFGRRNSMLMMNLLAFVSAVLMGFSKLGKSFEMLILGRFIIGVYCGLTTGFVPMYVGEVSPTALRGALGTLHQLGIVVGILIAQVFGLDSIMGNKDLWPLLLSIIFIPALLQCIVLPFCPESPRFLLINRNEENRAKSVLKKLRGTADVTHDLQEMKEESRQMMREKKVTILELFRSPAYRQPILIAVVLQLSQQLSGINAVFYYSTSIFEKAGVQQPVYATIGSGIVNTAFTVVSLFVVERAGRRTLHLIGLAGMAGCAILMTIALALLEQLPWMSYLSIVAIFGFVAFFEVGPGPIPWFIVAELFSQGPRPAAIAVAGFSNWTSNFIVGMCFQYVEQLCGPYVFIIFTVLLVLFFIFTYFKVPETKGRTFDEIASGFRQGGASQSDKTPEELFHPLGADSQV

SMILES | inhibition
O=C(NC1CCCCN(Cc2ccccc2O)C1)c1cccc(Cl)c1 (stereo not given) | 1.27%
CC(C)Nc1nc(NCCc2c[nH]cn2)nc(NCc2cccc3ccccc23)n1 | -1.11%
Fc1cc(Cl)ccc1Nc1ccnc2cc(-c3ccc(CN4CCCCC4)o3)ccc12 | 2.55%
COc1ccc2c(=NN=Cc3ccncc3)cc(C)[nH]c2c1 | 4.05%
NC1=NC2(CCCCC2)N(OCCCCCCc2ccccc2)C(N)=N1 | 2.09%
Cc1cc(NC(=O)c2ccsc2)ccc1OC1CCN(Cc2ccc(F)cc2)CC1 | -0.33%
N#Cc1ccc(-c2ccc(C(=O)NCCCCN3CCC(c4cc(Br)c5c(c4O)CCCC5)CC3)cc2)cc1 | 0.25%
Cc1cccc(C(=O)Nc2ccnc(N3CCCN(Cc4cccc(O)c4)CC3)c2)c1 | -0.1%
Oc1ccc2[nH]c(-c3cccc(F)c3)nc2c1CN1CCC(N2CCCC2)CC1 | 3.47%
Cc1cc(Oc2cc(NC(=O)c3sc4ncn(Cc5ccccc5F)c(=O)c4c3C)cc([N+](=O)[O-])c2)ccc1Cl | 1.2%
CCOc1ccc(-c2nonc2NC(=O)c2ccccc2Cl)cc1OCC | 5.4%
CCCCCCN1CCCN(Cc2cccc(C(=O)Nc3ccc(C(C)(C)C)cc3)c2)CC1 | 1.39%
CCCCCOc1c(CCC)cc(Cc2cnc(N)nc2N)cc1CCC | 14.7%
CNCCNCc1cccc(-c2cccc(-c3nc4cc(F)ccc4[nH]3)c2)c1 | 10.2%
NCCCOc1cnc(-c2ccccc2)c2nc(-c3nonc3N)n(CCc3ccccc3)c12 | 4.6%
CCCCCCCCOc1c(OCC)cc(Cc2cnc(N)nc2N)cc1OCC | 13.7%
CC(=O)N(C)c1ccc(C(=O)Nc2cccc(-c3cccc(-c4nc5cc(C(F)(F)F)ccc5[nH]4)c3)c2)cc1 | 8.18%
c1cc(-c2cc3ccc(C4=NCCN4)cc3[nH]2)ccc1C1=NCCN1 | 1.68%
Cc1cc(-c2ccc3occ(CCN)c3c2)cnc1N | 1.36%
CCCC(C)NC(=O)[C@H](Cc1ccccc1)NC(=O)c1ccc(O)c(-c2ccc(OC)cc2)c1 (stereo not given in full) | 4.38%

SMILES | inhibition
CCCNCc1ccc(-c2ccc(CN(C(=O)c3nn(-c4ccccc4)nc3C)C3CC3)cc2)nc1 | 0.19%
Cc1cc(C)c2ncc(C(=O)O)c(O)c2c1 | 2.75%
Nc1c(Cl)cc(C(O)CNCCCCCOCCCc2ccc(O)c3ncccc23)cc1Cl (stereo not given) | 103%
NC1=NC(c2ccccc2)(c2ccccc2)C(=O)N1CCOc1ccccc1 | 1.06%
COc1ccc2c(c1)[nH]c1c(C=Cc3ccccc3)nccc12 | 6.16%
Cc1n[nH]c2ccc(-c3cc(OC[C@@H](N)Cc4ccccc4)cnc3-c3ccccc3OCc3cccc(F)c3)cc12 | 9.75%
Cc1nc2nc(N)nc(N)c2c(C)c1Cc1c(Cl)cccc1Cl | 8.8%
Cc1cc(-c2ccc(NC(=O)N3CCc4cc(Br)c(N5CCN(C)CC5)cc43)cc2)ccc1C#N | 11.9%
O=C(C1CCN(C(c2ccccc2)c2ccc(Cl)c(Cl)c2)CC1)N1CC=CC1 (stereo not given) | 0.54%
CC1(C)S(=O)(=O)CC(O)CS1(=O)=O | 3.87%
O=C(Nc1cccc(CN2CCCN(Cc3cccc(F)c3)CC2)c1)c1ccc(Cl)c(Cl)c1 | 4.11%
O=C(N[C@@H](CC1CCCCC1)C(=O)NC1CCCCCC1)c1ccc(O)c(-c2ccc(Cl)c(Cl)c2)c1 | -0.25%
CCCCN1CCCC[C@H]1[C@@H](O)c1ccnc2ccc(OCC)cc12 | 2.63%
CC(C)CCNc1nc(NCc2ccccc2)c2cc(O)ccc2n1 | 5.89%
CC(C)N1CCC(N(Cc2ccc(-c3ccc(C(F)(F)F)cc3)cc2)C(=O)Cn2c(SCc3cccc(F)c3F)cc(=O)c3ccccc32)CC1 | -0.18%
Cc1nc(N)nc(N)c1-c1ccc(Cl)cc1 | 3.05%
COc1cc(Nc2ccnc3cc(-c4ccccn4)ccc23)cc(OC)c1OC | 5.56%
CCc1nc(N)nc(N)c1-c1ccccc1 | 2.31%
Nc1c2c(nc3ccc(Oc4ccc(Cl)cc4)cc13)CCCC2 | 60.9%
O=c1c2cccnc2sn1-c1ccccc1 | 0.94%

The compounds below were run against Hexose transporter 1 (Plasmodium falciparum) (UniProt O97467) (assay: ST_JUDE_LEISH: Cytotoxicity at 2uM final concentration against transgenic Leishmania Mexicana promastigotes LmPfHT that are glucose transport deficient and complemented with the Plasmodium falciparum hexose transporter. Activity is measured by DNA content using SYBR green in vitro).
Assay type: functional

SMILES | inhibition
O=C(NC1CCCCN(Cc2ccccc2O)C1)c1cccc(Cl)c1 (stereo not given) | 1.65%
CC(C)Nc1nc(NCCc2c[nH]cn2)nc(NCc2cccc3ccccc23)n1 | -0.07%
Fc1cc(Cl)ccc1Nc1ccnc2cc(-c3ccc(CN4CCCCC4)o3)ccc12 | 1.59%
COc1ccc2c(=NN=Cc3ccncc3)cc(C)[nH]c2c1 | 3.94%
NC1=NC2(CCCCC2)N(OCCCCCCc2ccccc2)C(N)=N1 | 1.39%
Cc1cc(NC(=O)c2ccsc2)ccc1OC1CCN(Cc2ccc(F)cc2)CC1 | 2.48%
N#Cc1ccc(-c2ccc(C(=O)NCCCCN3CCC(c4cc(Br)c5c(c4O)CCCC5)CC3)cc2)cc1 | 0.94%
Cc1cccc(C(=O)Nc2ccnc(N3CCCN(Cc4cccc(O)c4)CC3)c2)c1 | 1.14%
Oc1ccc2[nH]c(-c3cccc(F)c3)nc2c1CN1CCC(N2CCCC2)CC1 | 3.65%
Cc1cc(Oc2cc(NC(=O)c3sc4ncn(Cc5ccccc5F)c(=O)c4c3C)cc([N+](=O)[O-])c2)ccc1Cl | 1.84%
CCOc1ccc(-c2nonc2NC(=O)c2ccccc2Cl)cc1OCC | 7.22%
CCCCCCN1CCCN(Cc2cccc(C(=O)Nc3ccc(C(C)(C)C)cc3)c2)CC1 | 0.8%
CCCCCOc1c(CCC)cc(Cc2cnc(N)nc2N)cc1CCC | 12.3%
CNCCNCc1cccc(-c2cccc(-c3nc4cc(F)ccc4[nH]3)c2)c1 | 7.92%
NCCCOc1cnc(-c2ccccc2)c2nc(-c3nonc3N)n(CCc3ccccc3)c12 | 2%
CCCCCCCCOc1c(OCC)cc(Cc2cnc(N)nc2N)cc1OCC | 7.75%
CC(=O)N(C)c1ccc(C(=O)Nc2cccc(-c3cccc(-c4nc5cc(C(F)(F)F)ccc5[nH]4)c3)c2)cc1 | 7.82%
c1cc(-c2cc3ccc(C4=NCCN4)cc3[nH]2)ccc1C1=NCCN1 | 2.57%
Cc1cc(-c2ccc3occ(CCN)c3c2)cnc1N | 0.86%
CCCC(C)NC(=O)[C@H](Cc1ccccc1)NC(=O)c1ccc(O)c(-c2ccc(OC)cc2)c1 (stereo not given in full) | 3.09%

SMILES | inhibition
CCCNCc1ccc(-c2ccc(CN(C(=O)c3nn(-c4ccccc4)nc3C)C3CC3)cc2)nc1 | 0.58%
Cc1cc(C)c2ncc(C(=O)O)c(O)c2c1 | 3.7%
Nc1c(Cl)cc(C(O)CNCCCCCOCCCc2ccc(O)c3ncccc23)cc1Cl (stereo not given) | 99.7%
NC1=NC(c2ccccc2)(c2ccccc2)C(=O)N1CCOc1ccccc1 | 0.96%
COc1ccc2c(c1)[nH]c1c(C=Cc3ccccc3)nccc12 | 5.09%
Cc1n[nH]c2ccc(-c3cc(OC[C@@H](N)Cc4ccccc4)cnc3-c3ccccc3OCc3cccc(F)c3)cc12 | 1.05%
Cc1nc2nc(N)nc(N)c2c(C)c1Cc1c(Cl)cccc1Cl | 10.7%
Cc1cc(-c2ccc(NC(=O)N3CCc4cc(Br)c(N5CCN(C)CC5)cc43)cc2)ccc1C#N | 18.9%
O=C(C1CCN(C(c2ccccc2)c2ccc(Cl)c(Cl)c2)CC1)N1CC=CC1 (stereo not given) | 3.99%
CC1(C)S(=O)(=O)CC(O)CS1(=O)=O | 3.02%
O=C(Nc1cccc(CN2CCCN(Cc3cccc(F)c3)CC2)c1)c1ccc(Cl)c(Cl)c1 | 2.83%
O=C(N[C@@H](CC1CCCCC1)C(=O)NC1CCCCCC1)c1ccc(O)c(-c2ccc(Cl)c(Cl)c2)c1 | 1.39%
CCCCN1CCCC[C@H]1[C@@H](O)c1ccnc2ccc(OCC)cc12 | 3.12%
CC(C)CCNc1nc(NCc2ccccc2)c2cc(O)ccc2n1 | 5.74%
CC(C)N1CCC(N(Cc2ccc(-c3ccc(C(F)(F)F)cc3)cc2)C(=O)Cn2c(SCc3cccc(F)c3F)cc(=O)c3ccccc32)CC1 | 1.73%
Cc1nc(N)nc(N)c1-c1ccc(Cl)cc1 | 2.21%
COc1cc(Nc2ccnc3cc(-c4ccccn4)ccc23)cc(OC)c1OC | 8.67%
CCc1nc(N)nc(N)c1-c1ccccc1 | 2.67%
Nc1c2c(nc3ccc(Oc4ccc(Cl)cc4)cc13)CCCC2 | 70.5%
O=c1c2cccnc2sn1-c1ccccc1 | 0.87%
